The structures appear in SMILES notation. About 2,900 (0.81%) of roughly 360,000 compounds were called active.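 Rule for the calls: active = inhibition above the mean inhibition across every tested compound plus 3 SD (cut at about 22% in these data); inactive = the rest.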 The entries come from a sample that favours actives as a whole.

Chain of Perilipin-5 (Homo sapiens) + 1-acylglycerol-3-phosphate O-acyltransferase ABHD5 (Homo sapiens) (Q00G26 whole entry, looked up): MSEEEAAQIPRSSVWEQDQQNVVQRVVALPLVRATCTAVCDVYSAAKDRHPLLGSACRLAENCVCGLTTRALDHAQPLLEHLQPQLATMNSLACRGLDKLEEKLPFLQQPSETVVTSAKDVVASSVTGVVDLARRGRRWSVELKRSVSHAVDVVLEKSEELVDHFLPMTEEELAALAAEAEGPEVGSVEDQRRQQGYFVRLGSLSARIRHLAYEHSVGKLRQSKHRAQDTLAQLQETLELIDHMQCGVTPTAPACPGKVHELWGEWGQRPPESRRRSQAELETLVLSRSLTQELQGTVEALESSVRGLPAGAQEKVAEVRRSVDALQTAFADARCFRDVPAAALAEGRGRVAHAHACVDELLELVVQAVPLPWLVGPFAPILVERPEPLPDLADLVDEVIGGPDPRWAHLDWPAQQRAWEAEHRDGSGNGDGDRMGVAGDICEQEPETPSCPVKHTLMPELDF
Chain of Perilipin-5 (Homo sapiens) + 1-acylglycerol-3-phosphate O-acyltransferase ABHD5 (Homo sapiens) (Q8WTS1 whole entry, looked up): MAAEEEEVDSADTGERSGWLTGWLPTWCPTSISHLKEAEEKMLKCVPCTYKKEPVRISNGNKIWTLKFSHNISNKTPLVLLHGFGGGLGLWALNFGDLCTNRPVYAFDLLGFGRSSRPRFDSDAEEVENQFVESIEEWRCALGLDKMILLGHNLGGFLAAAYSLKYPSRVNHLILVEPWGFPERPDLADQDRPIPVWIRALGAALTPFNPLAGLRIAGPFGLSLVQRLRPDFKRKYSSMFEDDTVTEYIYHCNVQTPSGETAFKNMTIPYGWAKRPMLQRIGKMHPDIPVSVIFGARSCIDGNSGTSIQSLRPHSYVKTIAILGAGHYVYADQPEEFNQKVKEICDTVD

The test concerns the target Perilipin-5 (Homo sapiens) + 1-acylglycerol-3-phosphate O-acyltransferase ABHD5 (Homo sapiens) (UniProt Q00G26+Q8WTS1). The experiment in a line: blockers of ABHD5 binding to perilipin-5 – cell lysate, split luciferase complementation, luminescence, primary screen (AID 602281).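 Note: 0% = DMSO only wells and the 100% control is not disclosed.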 The note with it: Split G. princeps luciferase complementation, 4 h, at 4 µM, stronger effect = higher value.
Take `CSc1ccc(CN2CCC2(C)C(=O)NCc2ccccc2Br)cc1` (configuration not stated): the inhibition (as a rule, the relative decrease from the control value, in per cent) was -5.69% (inactive).
In the case of `CCCc1nc2ccccc2n1C(C)C(=O)NC(C)(C)C` (configuration not stated), the inhibition was 5.62% (inactive).
In the case of `CCOc1ccccc1NC(=S)C(=C([O-])c1ccc2c(c1)OCCO2)[n+]1ccc(CC)cc1`, the inhibition was -7.74% (inactive).
As to `COc1ccccc1CNC(=O)Cn1cc2c(n1)CCCC2`, the inhibition was 8.04% (inactive).
As for `Cc1nc([N+](=O)[O-])nn1C12CC3CC(CC(Br)(C3)C1)C2`, the inhibition is -11.4% (inactive).
Turning to `Cc1ccc(NNC(=O)c2cccs2)cc1Cl`, the inhibition is 0.05% (inactive).
As to `O=C(CC(=O)c1cccnc1)c1ccccc1`, the inhibition is -23.9% (inactive).
As to `CCN(CC)CCNS(=O)(=O)c1ccc(/C=C/C(=O)O)cc1`, the inhibition was 4.35% (inactive).
`COC(=O)CN(c1nc(C)c(Cl)c(OC)n1)S(=O)(=O)c1ccc(C)cc1`: the inhibition is -6.3% (inactive).
For `CCC(C)CN1C(=O)CSCC1(C)C(=O)NCc1ccccc1` (configuration not stated), the inhibition is -0.17% (inactive).
For `CCC(C(=O)Nc1c(C)cccc1C)n1c(-c2cc(C)cs2)nc2ccccc21` (configuration not stated), the inhibition is -1.93% (inactive).
For `CCn1c(SC)nc(O)c(C(c2ccc(OC)c(O)c2)c2c(O)nc(SC)n(CC)c2=O)c1=O`, the inhibition is 30.9% (active).
Consider `Cc1cccc(C)c1NC(=O)C(c1ccc(C(F)(F)F)cc1)n1c(=O)c(-c2ccco2)nc2ccccc21` (configuration not stated), for which the inhibition is 74.7% (active).
With `C=C(C)C(=O)Nc1cccc(C2=NOC3(C2)C[C@H](C(N)=O)N(C(=O)C(c2ccccc2)c2ccccc2)C3)c1` (some centres not stated), the inhibition is 0.12% (inactive).
Regarding `O=C(CSc1nnc(CNC(=O)c2ccc(F)cc2)o1)Nc1ccc2c(c1)OCO2`, the inhibition was -2.58% (inactive).
Consider `Cc1cc(C(=O)NCCc2ccc(Cl)cc2)n(-c2ccccc2)n1`, for which the inhibition was 1.98% (inactive).
With `Cc1ccc(N(C(=O)c2ccc(CN3CCOCC3)o2)C(C(=O)NCCC(C)C)c2cccs2)c(C)c1` (configuration not stated), the inhibition was 5.44% (inactive).
As for `COc1ccccc1-n1nnnc1S(=O)(=O)Cc1ccc(Cl)cc1`, the inhibition was 27.5% (active).
With `O=C1CC[C@@H](C(=O)N2CSC[C@@H]2C(=O)Nc2ccc(C(F)(F)F)cc2)N1` the figure was -0.42% (inactive).
With `COc1ccc(NC(=O)/C(Cl)=C(/Cl)S(=O)Cc2ccc(C)cc2)cn1` (configuration not stated), the inhibition was 96.3% (active).
Consider `CCC(=O)NC(Nc1cc(C)ccn1)(C(F)(F)F)C(F)(F)F`, for which the inhibition is 7.47% (inactive).
Take `COC(=O)[C@@]1(Cc2ccc(F)cc2)[C@H]2c3cc(C(=O)N4CCCC4)n(C[C@H](O)CO)c3C[C@H]2CN1C(=O)c1ccccc1`: the inhibition is 6.42% (inactive).
With `CCN(c1ccc2c(c1)OCO2)S(=O)(=O)c1cc(Br)cc2c1N(C(=O)C1CC1)CC2`, the inhibition was -5.83% (inactive).
Take `NS(=O)(=O)c1ccc(CNC(=O)c2cc(S(=O)(=O)N3CCOCC3)ccc2N2CCCC2)cc1`: the inhibition is 4.8% (inactive).
Take `CCCN1CCn2c3c(c4cc(Br)ccc42)CCCC31` (configuration not stated): the inhibition is -7.51% (inactive).
With `O=C(NCc1cccc(Cl)c1)C1=CC=CN2CCS(=O)(=O)N=C12`, the inhibition is -4.23% (inactive).
With `O=C(CN(c1cc(C(F)(F)F)ccc1Cl)S(=O)(=O)c1ccccc1)NCc1cccnc1` the figure was 3.26% (inactive).
As for `O=S(=O)(NCc1cccnc1)c1ccc(Cl)nc1`, the inhibition was 5.93% (inactive).
Turning to `CCC(=O)Nc1ccc(C(=O)CSc2nnc(CNc3ccc(Cl)cc3)o2)cc1OC`, the inhibition is -15.2% (inactive).
With `COC(=O)C[C@H]1C=C[C@H](NC(=O)c2ccc(F)cc2)[C@@H](CO)O1` the figure was 7.9% (inactive); with `Cn1c(=O)[nH]c2c(c(C(=O)O)nn2C)c1=O`, 18.8% (inactive); with `Cn1c2ccccc2c(=O)c2c(=O)n(Cc3ccco3)c(COc3ccccc3)nc21`, 40.1% (active).
As for `CCCC/C=C/c1cccc2nncn12`, the inhibition was -0.29% (inactive).
As to `CC(C(=O)c1ccc(-c2ccccc2)cc1)[n+]1cccc(Br)c1` (configuration not stated), the inhibition is 0.81% (inactive).
The figure for `COC1=NC2=NCCN2C(OC)=N1` is 7.21% (inactive); for `CC1CCC(NS(=O)(=O)c2ccc3c(c2)CC(=O)N3)CC1` (configuration not stated) it is 2.49% (inactive).
In the case of `CCN(CC)CCN(C(=O)c1ccc2c(c1)CCCC2)c1nc2c(OC)cccc2s1`, the inhibition was 25% (active).
Regarding `CCc1ccc(NC(=O)CSc2nnc(-c3cnccn3)n2Cc2ccco2)cc1`, the inhibition was 23.2% (active).
The figure for `CCOc1cc(S(=O)(=O)NCc2ccc3c(c2)OCO3)ccc1F` is -2.91% (inactive); for `COC(=O)[C@@H]1C[C@@]2(O)[C@H](O)[C@H](O)[C@H](O)C[C@H]2N1Cc1ccc(C(C)(C)C)cc1` it is 6.53% (inactive); for `O=C(NNC(=O)c1ccc(Cl)cc1Cl)c1cccs1` it is 3.54% (inactive).
For the compound `O=C(c1cc(COc2ccc(F)cc2F)on1)N1CCOCC1`, the inhibition was -0.17% (inactive).
On to `CC1(C(=O)O)CCN1C(=O)/C=C/c1ccccc1` (configuration not stated), for which the inhibition was -1.15% (inactive).
The figure for `Cc1ccc(-c2c3c(=O)n(C)c(=O)n(C)c3cn2-n2cnnc2)cc1` is 22.5% (active); for `O=C(CSC1=NS(=O)(=O)c2cc(F)ccc2N1)Nc1ccccc1F` it is -1.35% (inactive).
For `O=C(c1ccc2c(c1)C(=O)N(c1ccc(Cl)cc1)C2=O)N1CCN(c2ccccn2)CC1`, the inhibition was 0.95% (inactive).
Take `COc1ccc(C2OC(CCc3ccccc3)Cc3[nH]c(=S)[nH]c(=O)c32)cc1` (configuration not stated): the inhibition was -6.49% (inactive).
The figure for `COc1ccccc1-c1sc2ccccc2c1-c1ccc(Br)nc1` is -7.49% (inactive); for `CC(C)(C)NC(=O)C(CCc1ccccc1)n1c(=O)c(-c2ccccc2)nc2ccccc21` (configuration not stated) it is 22.9% (active).
As for `CCOC(=O)CCC(=O)OCC(=O)NC(C)C1CC2CCC1C2` (configuration not stated), the inhibition was -2.3% (inactive).
In the case of `CCCC(C(=O)OCCN(CC)CC)(c1ccccc1)c1ccccc1`, the inhibition is 6.21% (inactive).
Take `COC(=O)[C@@]1(Cc2ccc(OC)cc2)[C@H]2c3cc(C(=O)N4CCCC4)n(Cc4ccc(OC(F)(F)F)cc4)c3C[C@H]2CN1C(=O)c1ccccc1`: the inhibition is 18.3% (inactive).
In the case of `COc1cc(/C=C/CO)cc(OC)c1O[C@@H]1O[C@H](CO)[C@@H](O)[C@H](O)[C@H]1O`, the inhibition was -1.15% (inactive).
Turning to `CC(=O)NC1=NN(C(C)=O)C(C)(CCS(=O)(=O)c2ccc(Cl)c(Cl)c2)S1` (configuration not stated), the inhibition is 2.36% (inactive).
The figure for `C[C@@H](CN1CCC[C@H]1CN1C(N)=NC[C@@H]1Cc1ccccc1)N1C[C@@H](Cc2ccccc2)N(CCCC2CCCC2)C1=N` is 34.8% (active); for `Oc1c(CN2CCOCC2)ccc(CN2CCOCC2)c1O` it is -0.13% (inactive); for `COc1cc2c(C(=O)N(C)c3cc(Cl)ccc3OC)cn(C)c(=O)c2cc1OC` it is -8.81% (inactive).

The values are drawn from PubChem BioAssay AID602281 (The Scripps Research Institute Molecular Screening Center, 2012).
